Several values for one entry are separate records, joined by “and”; a condition that tells them apart may be missing. Equal values may be shown once. Records with an inconclusive call do not appear. More than one record can exist for a structure, and the calls need not agree. Activity calls are given as the source filed them. Unless noted, calls come from the whole dose curve; as a rule, active = well fitted curve in the direction sought with a large enough effect in the repeat runs; inconclusive = weak or mixed curves; inactive = no such curve, though single readings can be large; an effect the other way counts as inactive or inconclusive.

These results are taken from PubChem BioAssay (Tox21).

Assay [1] can be described thus: qHTS assay for small molecule agonists of the p53 signaling pathway (AID 651631; calls by dose curve; note: nearly all actives have a fitted effect of over 15% in size; note: potency is the fitted concentration of half-maximal effect). The method in brief: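 Agonist mode screen using a stably integrated beta-lactamase gene under p53 response elements in HCT-116 cells. Compound exposure lasts 16 h at 37 °C; fluorescence intensity is measured following 2 h FRET substrate loading.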
A general note: qHTS replaces the single test concentration by a dilution series.

The nature of assay [2]: qHTS assay for small molecules that induce genotoxicity in human embryonic kidney cells expressing luciferase-tagged ATAD5 (AID 651632). Note: nearly all actives have a fitted effect of over 15% in size. Note: potency is the fitted concentration of half-maximal effect. In outline:
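HEK293T cells carrying luciferase-tagged ATAD5 were given compound or DMSO vehicle and incubated 16 hr at 37C, 5% CO2. Luciferase activity was read after 30 min at room temperature with Amplite; a rise signals genotoxic stress.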

Assay [3] is described as follows: qHTS assay for small molecule agonists of the p53 signaling pathway - cell viability (AID 651633; calls by dose curve; note: nearly all actives have a fitted effect of over 30% in size; note: potency is the fitted concentration of half-maximal effect;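 for activity change, negative = cytotoxicity: p53RE-bla HCT reporter cells with a stable beta-lactamase p53 reporter; series mostly up to about 83 µM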). In outline:
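p53RE-bla cells, seeded at 4,000 per well and rested 5 h at 37 C/5% CO2, received compounds in DMSO for 16 h at 37 C. CellTiter-Glo was then added, and luminescence was read after 30 min at room temperature to gauge cytotoxicity.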

A short description of assay [4]: qHTS assay for small molecules that induce genotoxicity in human embryonic kidney cells expressing luciferase-tagged ATAD5 - cell viability (AID 651634; calls by dose curve; note: nearly all actives have a fitted effect of over 25% in size; note: potency is the fitted concentration of half-maximal effect). The method in brief: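 HEK293T cells carrying luciferase-tagged ATAD5, 2,000 cells/well, exposed to compound for 15.5 hr at 37C. Viability read as live-cell protease activity by CellTiter-Fluor fluorescence after 30 min at 37C.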

Assay [5] is described as follows: qHTS assay for small molecule disruptors of the mitochondrial membrane potential - cell viability (AID 720634; calls by dose curve;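 note: human HepG2 liver cancer cells; series mostly up to about 83 µM; nearly all actives have a fitted effect of over 20% in size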). In outline:
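HepG2 cells, 2,000 per well, attached overnight, then treated 1 hr at 37 C, 5% CO2. Viability read as ATP by CellTiter-Glo luminescence after 30 min at room temperature. Read in the same wells as the m-MPI membrane-potential dye assay.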

Assay [6] is described as follows: qHTS assay to test for compound auto fluorescence at 590 nm (red) in HepG2 cells (AID 720674). The method in brief:
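Intrinsic compound fluorescence in the red window (Ex/Em 540/590 nm) is measured in attached HepG2 cells exposed for 1 hr, DMSO vehicle as baseline, benchmarked to Rose Bengal sodium.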

Assay [7] in a line: qHTS assay to test for compound auto fluorescence at 535 nm (green) in HepG2 cells (AID 720675).
Assay [8] can be described thus: qHTS assay to test for compound auto fluorescence at 460 nm (blue) in HEK293 cells (AID 720678). In outline:
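HEK293, 2,000 cells/well, 10% dialyzed FBS; attach 4-5 hr 37C; pin compound or DMSO; o/n 37C/5% CO2; fluorescence 405/460 nm; triamterene-equivalent units.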

Assay [9] can be described thus: qHTS assay to test for compound auto fluorescence at 590 nm (red) in HEK293 cells (AID 720679). In outline:
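Intensity at 540nm excitation and 590nm emission is reported as Rose Bengal sodium-equivalent autofluorescence. Measurements followed overnight exposure (37C, 5% CO2) of HEK293 cells, 2,000 per well, to 23 nL compound.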

Assay [10] can be described thus: qHTS assay for small molecule disruptors of the mitochondrial membrane potential (AID 720635). Note: potency is the fitted concentration of half-maximal effect. The method in brief: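 HepG2 cells (2,000/well) attached overnight at 37C, then took compound for 1 hr at 37C, 5% CO2. Mito-MPS dye was added for 30 min; fluorescence was read at 490/535 nm (monomers) and 540/590 nm (aggregates).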
% is set by controls: 0 for no effect and ±100 for the full control effect.

With `COC(=O)Nc1nc2ccc(C(=O)c3cccs3)cc2[nH]1`, the Potency in assay [1] was 133 nM (active); in [2], 2370 nM (active); in assay [4], 133 nM (active). Further, the Potency result in assay [3], in [5] and in [8] was “inactive” each time. Moreover, the call in assay [6], in assay [7] and in assay [9] was inactive.

`CCn1cc(C(=O)O)c(=O)c2cc(F)c(N3CCNCC3)nc21`: the Potency result in [1], in assay [2], in assay [3], in [4] and in [5] was “inactive” each time. The fluorescence, relative to Rose Bengal in assay [6] was 0.819% [at 18.6 µM] (inactive). For the same compound, the fluorescence, % of fluorescein control in [7] is -0.0415% [at 18.6 µM] (inactive). Moreover, the fluorescence, % of triamterene in assay [8] was -0.37% [at 18.6 µM] (inactive). In addition, the fluorescence, % of fluorescent control in [9] was -0.616% [at 18.6 µM] (inactive).

Take `CC1(C)O[C@@H]2C[C@H]3[C@@H]4CCC5=CC(=O)C=C[C@]5(C)[C@H]4[C@@H](O)C[C@]3(C)[C@]2(C(=O)CO)O1`: the Potency result in [1], in [3], in [4], in [5] and in [8] was “inactive” in each case. Further, the Potency in assay [2] is 11.9 nM (active). Also, the compound was classed as inactive in assay [6], in assay [7] and in [9].

As to `CCOC(=O)CC(=O)C(=O)OCC`, the Potency entry in assay [1], in [2], in [3], in assay [4], in assay [5] and in assay [8] was “inactive” each time. Further, the outcome in assay [6], in [7] and in assay [9] was inactive.

As for `CCC(C(=O)OCCOCCN(CC)CC)c1ccccc1` (configuration not stated), the Potency entry in [1], in assay [2], in assay [3], in assay [4], in assay [10] and in assay [8] was “inactive” in each case. The compound was classed as inactive in assay [6], in assay [7] and in assay [9].

Regarding `CCC(C)=O`, the Potency result in assay [1], in [2], in assay [3], in [4] and in assay [8] was “inactive” each time. For the same compound, the compound was classed as inactive in assay [6], in [7] and in assay [9].

Take `CC(=N\O)/C(C)=N/O`: the Potency entry in assay [1], in assay [2], in assay [3] and in [4] was “inactive” throughout. Further, the compound was classed as inactive in assay [6], in assay [7] and in [9].

In the case of `O=C1NCCN1`, the Potency result in [1], in assay [2], in [3], in assay [4] and in assay [8] was “inactive” throughout. Besides, the outcome in assay [6], in assay [7] and in assay [9] was inactive.

On to `CC#N`, for which the Potency result in [1], in assay [2], in [3], in assay [4] and in [8] was “inactive” in each case. In addition, the result in assay [6], in assay [7] and in assay [9] was inactive.

Consider `C=CCCCCCCCCCCCCCCCC`, for which the activation was -3.57% [at 8.3 µM] (inactive) in assay [1] and 2.36% [at 8.08 µM] (inactive) in [2]. The activity change, negative = cytotoxicity in assay [3] is 16.1% [at 8.08 µM] (inactive). Also, the activity, negative = cytotoxicity in assay [4] is 7.59% [at 8.08 µM] (inactive). The fluorescence, relative to Rose Bengal in assay [6] is 0.0868% [at 3.72 µM] (inactive). Further, in [7], the fluorescence, % of fluorescein control was -0.0078% [at 3.72 µM] (inactive). Besides, the fluorescence, % of triamterene in assay [8] is 0.18% [at 3.72 µM] (inactive). Besides, in [9], the fluorescence, % of fluorescent control was 0.277% [at 3.72 µM] (inactive).

`CC(C)CCCCCCOC(=O)CCCCC(=O)OCCCCCCC(C)C`: the Potency entry in assay [1], in assay [2], in assay [3], in assay [4] and in assay [8] was “inactive” in each case. In addition, the compound was called inactive in [6], in assay [7] and in assay [9].

Regarding `C=C(C)C(=O)OCCOC(=O)CC(C)=O`, the Potency result in assay [1], in [2], in assay [3], in assay [4], in assay [10] and in assay [8] was “inactive” each time. Moreover, the compound was called inactive in [6], in assay [7] and in [9].

As for `Nc1ccc(S(=O)(=O)O)c(N)c1`, the Potency result in assay [1], in assay [2], in [3], in assay [4] and in [8] was “inactive” each time. Moreover, the outcome in assay [6] and in assay [9] was inactive.

For `CCCCN(CCCC)CCCOC(=O)c1ccc(N)cc1`, the Potency result in assay [1], in assay [2], in assay [3], in assay [4] and in assay [5] was “inactive” in each case. The fluorescence, relative to Rose Bengal in assay [6] was -0.556% [at 18.6 µM] (inactive). In addition, the fluorescence, % of fluorescein control in assay [7] is 0.038% [at 18.6 µM] (inactive). Further, the fluorescence, % of fluorescent control in assay [9] is 0.141% [at 18.6 µM] (inactive).

As to `CN1CCN(c2c(F)cc3c(=O)c(C(=O)O)cn4c3c2OCN4C)CC1`, the Potency entry in [1], in [2], in assay [3], in assay [4] and in [8] was “inactive” throughout. Besides, the outcome in [6], in assay [7] and in assay [9] was inactive.

As to `Cc1cc(O)c2c(O)c3c(O)cccc3cc2c1`, the Potency entry in assay [1], in assay [2], in assay [3], in assay [4] and in assay [8] was “inactive” each time. Besides, the Potency in assay [10] is 18800 nM (active). Further, the outcome in [6], in assay [7] and in assay [9] was inactive.

Take `O=S(=O)(c1ccccc1)c1ccc(Cl)cc1`: the Potency result in [1], in assay [2], in assay [3], in assay [4] and in [8] was “inactive” throughout. In addition, the result in assay [6], in assay [7] and in assay [9] was inactive.

On to `O=C(CCCCCCCCC#CI)Oc1ccccc1`, for which the Potency result in assay [1], in assay [2], in assay [3], in assay [4] and in [8] was “inactive” in each case. Also, the call in assay [6], in assay [7] and in [9] was inactive.

In the case of `Cc1ccc(S)cc1`, the Potency result in [1], in [2], in assay [3], in assay [4], in [10] and in assay [8] was “inactive” each time. The compound was classed as inactive in assay [6], in [7] and in assay [9].

With `COc1ccccc1N=Nc1c(S(=O)(=O)O)cc2cc(S(=O)(=O)O)cc(NC(C)=O)c2c1O`, the Potency result in [1], in assay [2], in [3] and in assay [8] was “inactive” each time. Besides, in assay [4], the Potency was 28800 nM (active). Besides, the compound was called inactive in assay [6], in assay [7] and in [9].

On to `C=CC(C)(O)CCCC(C)CCCC(C)CCCC(C)C` (configuration not stated), for which the Potency entry in assay [1], in assay [2], in assay [3], in assay [4], in assay [5] and in [8] was “inactive” throughout. In addition, the result in assay [6] and in assay [9] was inactive.

As to `Nc1ccc(S(=O)(=O)O)cc1`, the Potency result in [1], in assay [2], in assay [3], in [4] and in assay [5] was “inactive” each time. Besides, the outcome in assay [6], in assay [7] and in [9] was inactive.

Turning to `Cc1cc(O)c(C(C)C)cc1Cl`, the Potency result in assay [1], in assay [2], in [4] and in assay [8] was “inactive” in each case. Further, in [3], the Potency result is “inactive and 54.5 µM (active)”. Besides, the call in assay [6], in assay [7] and in assay [9] was inactive.

For the compound `CCCCCCCCSCCO`, the Potency entry in [1], in assay [2], in assay [3], in assay [4], in assay [5] and in assay [8] was “inactive” in each case. Further, the outcome in assay [6] and in [9] was inactive.

Take `CCCCC/C(=C\c1ccccc1)CO`: the Potency entry in assay [1], in assay [2], in assay [3], in assay [4] and in assay [8] was “inactive” throughout. The Potency in assay [10] is 30300 nM (active). The compound was called inactive in assay [6], in [7] and in [9].

For the compound `C[Si](NC1CCCCC1)(NC1CCCCC1)NC1CCCCC1`, the Potency entry in [1], in [2], in assay [3], in [4] and in assay [5] was “inactive” throughout. Moreover, the outcome in assay [6], in assay [7] and in assay [9] was inactive.

On to `O=[N+]([O-])c1cccc(S(=O)(=O)NCCNS(=O)(=O)c2cccc([N+](=O)[O-])c2)c1`, for which the Potency result in assay [1], in assay [2], in [3] and in assay [4] was “inactive” in each case. The compound was called inactive in assay [6], in assay [7] and in [9].
